# PubChem BioAssay (EPA / NIEHS)
# Results filed as inconclusive are left out. The source made the active and inactive calls. Rule for the calls, unless noted: active = hit-call score of the fitted dose curve at least 0.9, where 1 is the maximum; inactive = score below 0.9.
# Columns and labels:
# [1] = CCTE_Padilla_ZF_144hpf_TERATOSCORE: (Legacy) CCTE's 144 Hour Post-fertilization zebrafish Assay Teratoscore, Padilla Lab (AID 2283679);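 for AC50: zebrafish embryos with chorions exposed by immersion from 6-8 hpf to 5 dpf with daily renewal; teratogenicity score from eye scoring of death hatching and malformations at 144 hpf; higher score means more developmental defects relative to DMSO baseline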
# In short: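 Larvae scored by eye at 144 hpf for death, hatching and malformations after a day in clean Hanks'. Before that, daily-renewed exposure at 80 uM (0.4% DMSO, 26C) from roughly 6-8 hpf through 5 dpf, 4 embryos per chemical.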
# [2] = Tanguay_ZF_120hpf_ActivityScore_legacy: (Legacy) Oregon State University Tanguay Lab 120 Hour Post-fertilization zebrafish Assay Score for Activity (AID 2283742; active = hit-call score of the fitted dose curve at least 0.9, where 1 is the maximum;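 for AC50: dechorionated Tropical 5D wild-type zebrafish embryos held singly per well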)
# In short: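 Dechorionated 5D embryos, one per well, static exposure 6–120 hpf, 28C, sealed and dark; final DMSO 0.64% (vol/vol). Brightfield binary scoring of mortality plus 18 endpoints; gain-of-signal fit versus DMSO baseline.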
# [3] = STM_H9_OrnithineISnorm_perc: Stemina devTOX quickPredict H9 human embryonic stem cell (hESC)-based Assay for Ornithine (ORN) Metabolite Biomarker, Normalized (AID 2283712);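 note: ornithine released into spent medium during last day measured by mass spectrometry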
# In short: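 Ornithine in spent medium from the last 24 h of a 72 h exposure, deproteinised and quantified by UPLC-HRMS against an isotope-labelled internal standard, expressed relative to 0.1% DMSO. Pluripotent H9 cells; compound refreshed every 24 h.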
# [4] = STM_H9_CystineISnorm_perc: Stemina devTOX quickPredict H9 human embryonic stem cell (hESC)-based Assay for Cystine (CYSS) Metabolite Biomarker, Normalized (AID 2283713)
# In short: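 Cystine in spent media from the last 24 h of a 72 h H9 hESC exposure (daily re-dosing), measured by UPLC-HRMS. Values normalized to isotopic internal standard, then to 0.1% DMSO; viability via CellTiter-Fluor.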
# [5] = STM_H9_OrnCyssISnorm_ratio: Stemina devTOX quickPredict H9 human embryonic stem cell (hESC)-based Assay for Ornithine (ORN):Cystine (CYSS) Ratio (AID 2283714; active = hit-call score of the fitted dose curve at least 0.9, where 1 is the maximum)
# In short: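 UPLC-HRMS of spent media: ORN/CYSS ratio of internal-standard-normalized percentages, DMSO (0.1%) baseline. Pluripotent H9 hESCs, 72h exposure, daily re-dosing with fresh media; last 24h media collected.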
# [6] = CEETOX_H295R_MTT_cell_viability: Viability Assessment in the CeeTox HT-H295R MTT Assay (AID 2283718);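 for AC50: curve fitted both ways so AC50 may mark viability loss or gain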
# In short: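 Human H295R adrenal cells, prestimulated 48 h with 10 uM forskolin, were exposed 48 h to chemicals in 0.1% DMSO. Viability was measured in the same wells by MTT (0.5 mg/ml, 4 h, 37 C), absorbance 570/650 nm, as percent of controls.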
# [7] = molecular target: Luciferin 4-monooxygenase (Photinus pyralis) (UniProt P08659); assay: CCTE_Simmons_QuantiLum_inhib_2: CCTE's Firefly Luciferase Inhibition Assay, Simmons Lab (AID 2283767; active = hit-call score of the fitted dose curve at least 0.9, where 1 is the maximum)
# In short: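 Eight test concentrations, 5 nM up to 87.5 uM final, preincubated 30min at 37C in the dark with purified luciferase (0.5% DMSO final). Detection reagent (150uM D-luciferin, 147uM dATP, 75uM CoA, pH 7.8) injected per well before kinetic luminescence read; three replicates.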
# [8] = molecular target: zebrafish Estrogen Receptor (ESR1), esr1 (gene 259252) (UniProt P57717); assay: ATG_zfER1_XSP1: Attagene TRANS-FACTORIAL Multi-Species (XSP1) HepG2 Assay for zebrafish Estrogen Receptor (ESR1) (AID 2283772; active = hit-call score of the fitted dose curve at least 0.9, where 1 is the maximum)
# In short: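 Exogenous chimeric receptor-GAL4 activity is measured in transiently transfected human HepG2 liver cells after 24 h compound exposure. Reporter transcripts are detected by RT-PCR and fluorescent capillary electrophoresis, analysed for signal gain relative to DMSO.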
# [9] = test system: Thyroperoxidase (TPO), gene 445522; assay: CCTE_Simmons_GUA_TPO: CCTE's Guaiacol Assay for Thyroperoxidase (TPO) Inhibition, Simmons Lab (AID 2283750; active = hit-call score of the fitted dose curve at least 0.9, where 1 is the maximum)
# In short: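 Porcine thyroid microsomes (25 ug) in 200mM potassium phosphate, preincubated 30 s at 37C with compound (8 concentrations, 5 nM–87.5 uM) and 35mM guaiacol; 1mM H2O2 starts reaction. Absorbance change at 450nm over first 80 s; loss of signal versus DMSO, three replicates.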
# [10] = test system: chicken Androgen Receptor (AR), gene 422165; assay: ATG_chAR_XSP1: Attagene TRANS-FACTORIAL Multi-Species (XSP1) HepG2 Assay for chicken Androgen Receptor (AR) (AID 2283768; active = hit-call score of the fitted dose curve at least 0.9, where 1 is the maximum)
# In short: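 Reporter mRNA read by RT-PCR with fluorescent labelling and capillary electrophoresis 24 h after chemical dosing of transiently transfected HepG2 cells. Chicken AR-Gal4 chimera, partially stimulated with 3 nM 6-alpha-fluorotestosterone; activity fitted upward relative to DMSO.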
# Chain of Luciferin 4-monooxygenase (Photinus pyralis) (P08659 whole entry, looked up): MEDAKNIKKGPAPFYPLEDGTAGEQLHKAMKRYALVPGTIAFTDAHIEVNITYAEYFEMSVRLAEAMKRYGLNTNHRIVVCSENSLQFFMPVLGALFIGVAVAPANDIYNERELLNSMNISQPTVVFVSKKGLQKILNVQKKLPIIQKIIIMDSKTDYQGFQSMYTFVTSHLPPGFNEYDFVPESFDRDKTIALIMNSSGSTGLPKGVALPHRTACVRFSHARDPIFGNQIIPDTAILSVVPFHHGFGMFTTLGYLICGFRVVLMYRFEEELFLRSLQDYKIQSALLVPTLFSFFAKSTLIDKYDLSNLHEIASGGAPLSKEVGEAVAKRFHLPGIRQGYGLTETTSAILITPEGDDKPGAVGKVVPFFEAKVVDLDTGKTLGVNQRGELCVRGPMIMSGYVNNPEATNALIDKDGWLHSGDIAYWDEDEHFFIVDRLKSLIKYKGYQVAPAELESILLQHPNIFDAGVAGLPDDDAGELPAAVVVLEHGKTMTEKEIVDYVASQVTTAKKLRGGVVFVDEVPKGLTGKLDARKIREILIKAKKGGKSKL
# Chain of zebrafish Estrogen Receptor (ESR1), esr1 (gene 259252) (P57717 whole entry, looked up, the tested form may be a part): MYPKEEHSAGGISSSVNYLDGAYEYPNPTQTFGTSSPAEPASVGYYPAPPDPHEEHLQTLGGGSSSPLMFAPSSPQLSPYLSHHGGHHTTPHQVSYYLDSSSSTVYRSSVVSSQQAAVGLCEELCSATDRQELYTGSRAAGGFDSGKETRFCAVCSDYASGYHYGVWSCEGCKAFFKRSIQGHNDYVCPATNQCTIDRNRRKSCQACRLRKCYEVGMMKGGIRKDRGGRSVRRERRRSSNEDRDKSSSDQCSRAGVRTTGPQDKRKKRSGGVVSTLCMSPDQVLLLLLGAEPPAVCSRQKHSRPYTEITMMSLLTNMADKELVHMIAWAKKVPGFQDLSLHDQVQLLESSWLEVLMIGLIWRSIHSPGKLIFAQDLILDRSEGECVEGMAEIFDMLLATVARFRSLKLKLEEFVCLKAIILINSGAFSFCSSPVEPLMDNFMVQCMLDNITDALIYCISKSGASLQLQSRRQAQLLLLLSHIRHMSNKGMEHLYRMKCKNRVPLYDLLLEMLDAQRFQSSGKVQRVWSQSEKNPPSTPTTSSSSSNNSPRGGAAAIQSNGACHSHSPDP
compound,measurement,setting,value
CCCCOC(=O)CC(CC(=O)OCCCC)(OC(C)=O)C(=O)OCCCC,AC50,[1],4.96 µM (active)
same,outcome,[2],inactive
CN(C)C(=O)C1(N2CCCCC2)CCN(CC[C@@]2(c3ccc(Cl)c(Cl)c3)CN(C(=O)c3ccccc3)CCO2)CC1,AC50,[1],15 µM (active)
same,AC50,[3],8.19 µM (active)
same,outcome,[4],inactive
same,AC50,[5],8.17 µM (active)
same,AC50,[2],16.2 µM (active)
COc1cccc([C@H](O)C2CCN(CCc3ccc(F)cc3)CC2)c1OC,AC50,[1],124 µM (active)
same,outcome,[3],inactive
same,AC50,[4],6.34 µM (active)
same,AC50,[5],10 µM (active)
same,outcome,[6],inactive
same,outcome,[2],inactive
Cc1oc2c(NC(=O)c3c(Cl)cccc3Cl)cccc2c1C(C)(C)O,AC50,[1],8.93 µM (active)
same,outcome,[6],inactive
same,AC50,[2],45.5 µM (active)
CCCCCCCC[Si](OCC)(OCC)OCC,outcome,[1],inactive
same,outcome,[6],inactive
same,outcome,[2],inactive
CC/C(=C(/CC)c1ccc(O)cc1)c1ccc(O)cc1,AC50,[1],5.03 µM (active)
same,outcome,[3],inactive
same,outcome,[4],inactive
same,outcome,[5],inactive
same,AC50,[6],24.4 µM (active)
same,AC50,[2],28.5 µM (active)
same,outcome,[7],inactive
same,AC50,[8],0.00024 µM (active)
CC(C)(C)c1cc(/C=C2\SC(N)=NC2=O)cc(C(C)(C)C)c1O,AC50,[1],4.17 µM (active)
same,outcome,[3],inactive
same,AC50,[4],5 µM (active)
same,AC50,[5],3.33 µM (active)
same,outcome,[6],inactive
same,AC50,[2],47.2 µM (active)
same,outcome,[7],inactive
Cc1c2ccccc2c(C)c2c1ccc1ccccc12,AC50,[1],4.42 µM (active)
same,outcome,[3],inactive
same,AC50,[4],5 µM (active)
same,AC50,[5],5 µM (active)
same,outcome,[6],inactive
same,AC50,[2],8.83 µM (active)
same,AC50,[9],146 µM (active)
same,outcome,[7],inactive
same,AC50,[10],8.7 µM (active)
same,AC50,[8],9.59 µM (active)
O=C1c2ccccc2C(=O)N1CCc1noc(-c2ccc(CN3CCCCCC3)s2)n1,AC50,[1],20.2 µM (active)
same,outcome,[6],inactive
same,outcome,[2],inactive
CN1C(=O)N(c2ccccc2Br)Cc2cnc(Nc3ccc4c(c3)OCC(CO)O4)nc21 (stereo not given),AC50,[1],4.31 µM (active)
same,AC50,[3],1.42 µM (active)
same,AC50,[4],1.06 µM (active)
same,AC50,[5],1.18 µM (active)
same,outcome,[6],inactive
same,AC50,[2],6.73 µM (active)
Cc1occc1C(=O)Nc1ccc(C(=O)N2CCC(F)(F)/C(=C\C(=O)N3CCC(N4CCCCC4)CC3)c3ccccc32)cc1,outcome,[1],inactive
same,outcome,[2],inactive
C[C@]12CC[C@@H]3c4ccc(O)cc4CC[C@H]3[C@@H]1CC[C@H]2O,AC50,[1],15 µM (active)
same,outcome,[6],inactive
same,outcome,[2],inactive
same,outcome,[7],inactive
CCCCCCCCCCCO,AC50,[1],62.4 µM (active)
same,outcome,[2],inactive
C[C@]12CC[C@@H]3c4ccc(O)cc4CC[C@H]3[C@@H]1CCC2=O,outcome,[1],inactive
same,outcome,[6],inactive
same,outcome,[2],inactive
same,AC50,[8],0.0145 µM (active)
